This passage reports inhibition results from ChEMBL document CHEMBL1961873, “Compounds: GSK PKIS; Assays: Nanosyn kinase panel” (2012).

Molecules are shown by their SMILES.

For experiment [1], the target named is T1, Ephrin type-B receptor 2 (Homo sapiens) (UniProt P29323).
T1 sequence (whole entry): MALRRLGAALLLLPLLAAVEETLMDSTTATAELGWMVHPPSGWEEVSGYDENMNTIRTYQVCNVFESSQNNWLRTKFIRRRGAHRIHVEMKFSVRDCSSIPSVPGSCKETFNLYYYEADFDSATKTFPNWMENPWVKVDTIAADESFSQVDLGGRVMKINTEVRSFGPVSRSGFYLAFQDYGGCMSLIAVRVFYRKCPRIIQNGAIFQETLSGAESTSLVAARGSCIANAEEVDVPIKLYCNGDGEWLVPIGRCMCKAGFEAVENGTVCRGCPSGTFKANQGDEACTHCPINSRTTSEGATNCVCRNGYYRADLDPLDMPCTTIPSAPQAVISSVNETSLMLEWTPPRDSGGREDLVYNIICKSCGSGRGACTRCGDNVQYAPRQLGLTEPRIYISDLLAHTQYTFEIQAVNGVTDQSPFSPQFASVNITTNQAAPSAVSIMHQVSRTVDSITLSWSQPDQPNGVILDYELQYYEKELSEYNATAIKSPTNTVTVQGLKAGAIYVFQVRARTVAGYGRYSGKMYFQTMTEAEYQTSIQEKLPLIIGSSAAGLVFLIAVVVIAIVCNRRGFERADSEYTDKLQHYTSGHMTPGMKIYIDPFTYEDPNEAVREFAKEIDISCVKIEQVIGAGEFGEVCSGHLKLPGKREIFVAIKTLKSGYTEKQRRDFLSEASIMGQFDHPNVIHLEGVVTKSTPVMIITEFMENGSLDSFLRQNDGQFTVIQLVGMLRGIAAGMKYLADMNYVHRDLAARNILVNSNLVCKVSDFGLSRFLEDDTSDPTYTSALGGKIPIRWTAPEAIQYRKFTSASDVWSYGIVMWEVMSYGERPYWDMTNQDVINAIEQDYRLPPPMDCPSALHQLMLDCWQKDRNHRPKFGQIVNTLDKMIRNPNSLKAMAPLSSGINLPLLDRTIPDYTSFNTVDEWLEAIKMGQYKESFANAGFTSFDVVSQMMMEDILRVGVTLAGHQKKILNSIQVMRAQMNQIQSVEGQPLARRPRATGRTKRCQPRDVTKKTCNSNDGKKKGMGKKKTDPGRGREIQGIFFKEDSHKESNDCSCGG
The note with it: at 1 µM.

Experiment [2] concerns the target T2, Ephrin type-B receptor 3 (Homo sapiens) (UniProt P54753).
T2 sequence (whole entry): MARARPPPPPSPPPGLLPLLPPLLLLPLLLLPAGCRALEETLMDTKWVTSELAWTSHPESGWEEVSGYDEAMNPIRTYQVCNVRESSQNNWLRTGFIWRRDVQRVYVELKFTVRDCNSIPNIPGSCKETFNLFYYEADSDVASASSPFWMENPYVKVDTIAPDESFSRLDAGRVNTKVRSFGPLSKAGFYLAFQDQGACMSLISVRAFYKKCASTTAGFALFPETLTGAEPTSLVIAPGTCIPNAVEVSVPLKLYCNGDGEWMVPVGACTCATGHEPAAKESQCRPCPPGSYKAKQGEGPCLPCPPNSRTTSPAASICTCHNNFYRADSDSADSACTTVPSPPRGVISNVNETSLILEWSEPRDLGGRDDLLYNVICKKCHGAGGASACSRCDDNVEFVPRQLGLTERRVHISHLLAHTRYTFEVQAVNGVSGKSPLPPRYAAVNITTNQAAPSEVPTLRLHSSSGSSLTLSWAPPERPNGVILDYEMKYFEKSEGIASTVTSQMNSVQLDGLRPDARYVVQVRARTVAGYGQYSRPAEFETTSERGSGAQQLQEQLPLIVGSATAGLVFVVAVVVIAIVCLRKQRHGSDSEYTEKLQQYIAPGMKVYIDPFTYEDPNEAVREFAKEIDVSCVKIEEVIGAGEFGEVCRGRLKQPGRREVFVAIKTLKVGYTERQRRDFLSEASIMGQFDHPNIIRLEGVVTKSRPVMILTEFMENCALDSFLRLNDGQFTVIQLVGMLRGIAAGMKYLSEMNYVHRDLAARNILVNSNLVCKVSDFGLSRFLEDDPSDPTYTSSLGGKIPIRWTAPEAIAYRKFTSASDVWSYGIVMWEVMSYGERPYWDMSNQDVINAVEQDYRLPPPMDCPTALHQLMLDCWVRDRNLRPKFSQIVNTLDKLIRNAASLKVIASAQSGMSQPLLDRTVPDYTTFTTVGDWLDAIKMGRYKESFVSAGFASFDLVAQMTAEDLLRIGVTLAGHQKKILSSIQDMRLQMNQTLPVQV
As to conditions: at 0.1 µM.

Experiment [3] concerns the target T2, Ephrin type-B receptor 3 (Homo sapiens). As to conditions: at 1 µM.
Experiment [4] deals with T3, Ephrin type-B receptor 4 (Homo sapiens) (UniProt P54760).
T3 sequence (whole entry): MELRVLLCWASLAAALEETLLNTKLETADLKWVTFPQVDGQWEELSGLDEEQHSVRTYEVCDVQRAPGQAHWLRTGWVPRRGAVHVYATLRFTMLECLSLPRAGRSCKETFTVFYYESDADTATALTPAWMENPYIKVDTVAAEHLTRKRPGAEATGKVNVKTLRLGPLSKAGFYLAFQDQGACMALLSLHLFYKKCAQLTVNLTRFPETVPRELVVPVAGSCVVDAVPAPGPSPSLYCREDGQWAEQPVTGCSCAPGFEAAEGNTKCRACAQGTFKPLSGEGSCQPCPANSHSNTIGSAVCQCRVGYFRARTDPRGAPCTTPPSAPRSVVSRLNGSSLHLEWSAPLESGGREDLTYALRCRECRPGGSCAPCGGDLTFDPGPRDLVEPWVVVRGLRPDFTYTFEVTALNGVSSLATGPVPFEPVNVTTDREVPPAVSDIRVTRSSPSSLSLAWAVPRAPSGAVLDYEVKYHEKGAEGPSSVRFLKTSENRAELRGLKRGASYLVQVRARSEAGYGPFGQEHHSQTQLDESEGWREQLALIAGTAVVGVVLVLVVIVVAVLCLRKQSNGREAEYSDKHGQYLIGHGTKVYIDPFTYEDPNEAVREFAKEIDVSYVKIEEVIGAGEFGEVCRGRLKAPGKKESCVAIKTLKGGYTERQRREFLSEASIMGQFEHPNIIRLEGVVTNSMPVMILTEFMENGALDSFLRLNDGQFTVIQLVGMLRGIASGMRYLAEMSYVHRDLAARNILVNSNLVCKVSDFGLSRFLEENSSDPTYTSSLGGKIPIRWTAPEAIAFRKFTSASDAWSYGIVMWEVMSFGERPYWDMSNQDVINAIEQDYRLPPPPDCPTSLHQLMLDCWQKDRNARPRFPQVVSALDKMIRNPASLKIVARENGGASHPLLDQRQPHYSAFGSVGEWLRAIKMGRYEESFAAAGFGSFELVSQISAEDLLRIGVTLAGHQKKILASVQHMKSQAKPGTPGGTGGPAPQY
As to conditions: at 0.1 µM.

In experiment [5] the target is T3, Ephrin type-B receptor 4 (Homo sapiens). As to conditions: at 1 µM.
Experiment [6] concerns the target Receptor tyrosine-protein kinase erbB-2 (Homo sapiens) (UniProt P04626). The note with it: at 0.1 µM.
For experiment [7] the target is unchanged. The note with it: at 1 µM.
Experiment [8] addresses Receptor tyrosine-protein kinase erbB-4 (Homo sapiens) (UniProt Q15303). The note with it: at 0.1 µM.
Experiment [9] shares this target. As to conditions: at 1 µM.
Experiment [10] addresses Tyrosine-protein kinase Fer (Homo sapiens) (UniProt P16591). The note with it: at 0.1 µM.
Experiment [11] has the same target. As to conditions: at 1 µM.
In experiment [12] the target is Tyrosine-protein kinase Fes/Fps (Homo sapiens) (UniProt P07332). As to conditions: at 0.1 µM.
For experiment [13] the target is unchanged. The note with it: at 1 µM.
Experiment [14] concerns the target Fibroblast growth factor receptor 1 (Homo sapiens) (UniProt P11362). As to conditions: at 0.1 µM.
The target is the same in experiment [15]. As to conditions: at 1 µM.
Experiment [16] has as its target Fibroblast growth factor receptor 2 (Homo sapiens) (UniProt P21802). The note with it: at 0.1 µM.
Experiment [17] has the same target. The note with it: at 1 µM.
Experiment [18] addresses Fibroblast growth factor receptor 3 (Homo sapiens) (UniProt P22607). The note with it: at 0.1 µM.
Experiment [19] shares this target. The note with it: at 1 µM.
The target of experiment [20] is Fibroblast growth factor receptor 4 (Homo sapiens) (UniProt P22455). The note with it: at 0.1 µM.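 Note: values are mean percent inhibition of FGFR4.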
Fibroblast growth factor receptor 4 (Homo sapiens), sequence (P22455 22-802 limits assumed): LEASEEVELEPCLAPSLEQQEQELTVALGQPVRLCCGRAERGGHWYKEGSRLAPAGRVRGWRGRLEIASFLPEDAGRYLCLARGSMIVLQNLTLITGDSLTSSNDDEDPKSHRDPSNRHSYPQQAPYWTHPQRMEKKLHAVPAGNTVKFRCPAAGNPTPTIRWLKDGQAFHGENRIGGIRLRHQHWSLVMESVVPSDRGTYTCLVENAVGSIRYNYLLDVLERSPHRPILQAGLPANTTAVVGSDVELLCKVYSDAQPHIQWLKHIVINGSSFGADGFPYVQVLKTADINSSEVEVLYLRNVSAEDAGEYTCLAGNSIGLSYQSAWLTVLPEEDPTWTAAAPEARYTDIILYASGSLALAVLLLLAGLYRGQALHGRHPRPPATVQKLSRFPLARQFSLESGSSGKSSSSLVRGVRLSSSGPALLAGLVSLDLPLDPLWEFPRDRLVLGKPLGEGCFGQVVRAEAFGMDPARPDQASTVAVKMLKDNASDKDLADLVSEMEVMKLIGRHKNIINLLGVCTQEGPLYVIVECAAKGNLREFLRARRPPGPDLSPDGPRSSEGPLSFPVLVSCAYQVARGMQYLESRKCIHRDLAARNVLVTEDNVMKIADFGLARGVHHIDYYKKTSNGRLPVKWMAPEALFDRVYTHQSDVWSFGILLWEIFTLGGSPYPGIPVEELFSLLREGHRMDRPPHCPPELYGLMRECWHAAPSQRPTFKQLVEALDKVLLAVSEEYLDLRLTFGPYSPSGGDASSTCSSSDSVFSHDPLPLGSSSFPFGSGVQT

Tyrosine-protein kinase Fes/Fps (Homo sapiens), sequence (P07332 whole entry): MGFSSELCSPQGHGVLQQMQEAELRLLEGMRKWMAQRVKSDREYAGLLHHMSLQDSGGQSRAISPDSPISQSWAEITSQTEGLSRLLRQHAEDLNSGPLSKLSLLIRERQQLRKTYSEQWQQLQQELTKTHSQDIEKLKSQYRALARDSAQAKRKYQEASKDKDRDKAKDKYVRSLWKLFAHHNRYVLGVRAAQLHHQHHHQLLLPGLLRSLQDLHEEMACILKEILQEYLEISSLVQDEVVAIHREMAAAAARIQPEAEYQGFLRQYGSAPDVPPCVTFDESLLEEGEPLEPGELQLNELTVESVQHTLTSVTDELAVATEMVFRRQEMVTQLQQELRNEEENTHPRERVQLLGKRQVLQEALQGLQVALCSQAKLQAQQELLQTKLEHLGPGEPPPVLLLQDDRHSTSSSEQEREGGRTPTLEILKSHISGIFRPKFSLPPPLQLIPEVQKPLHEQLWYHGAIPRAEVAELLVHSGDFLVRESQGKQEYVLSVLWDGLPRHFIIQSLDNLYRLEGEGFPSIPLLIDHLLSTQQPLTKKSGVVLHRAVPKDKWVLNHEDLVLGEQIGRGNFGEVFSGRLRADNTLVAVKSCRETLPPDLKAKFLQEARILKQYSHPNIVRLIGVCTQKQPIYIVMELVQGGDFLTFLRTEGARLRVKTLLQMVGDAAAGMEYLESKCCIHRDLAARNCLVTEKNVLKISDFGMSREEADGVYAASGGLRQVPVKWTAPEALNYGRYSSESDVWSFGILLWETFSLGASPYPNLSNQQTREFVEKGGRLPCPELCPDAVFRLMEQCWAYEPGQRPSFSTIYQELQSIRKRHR
Fibroblast growth factor receptor 3 (Homo sapiens), sequence (P22607 23-806 limits assumed): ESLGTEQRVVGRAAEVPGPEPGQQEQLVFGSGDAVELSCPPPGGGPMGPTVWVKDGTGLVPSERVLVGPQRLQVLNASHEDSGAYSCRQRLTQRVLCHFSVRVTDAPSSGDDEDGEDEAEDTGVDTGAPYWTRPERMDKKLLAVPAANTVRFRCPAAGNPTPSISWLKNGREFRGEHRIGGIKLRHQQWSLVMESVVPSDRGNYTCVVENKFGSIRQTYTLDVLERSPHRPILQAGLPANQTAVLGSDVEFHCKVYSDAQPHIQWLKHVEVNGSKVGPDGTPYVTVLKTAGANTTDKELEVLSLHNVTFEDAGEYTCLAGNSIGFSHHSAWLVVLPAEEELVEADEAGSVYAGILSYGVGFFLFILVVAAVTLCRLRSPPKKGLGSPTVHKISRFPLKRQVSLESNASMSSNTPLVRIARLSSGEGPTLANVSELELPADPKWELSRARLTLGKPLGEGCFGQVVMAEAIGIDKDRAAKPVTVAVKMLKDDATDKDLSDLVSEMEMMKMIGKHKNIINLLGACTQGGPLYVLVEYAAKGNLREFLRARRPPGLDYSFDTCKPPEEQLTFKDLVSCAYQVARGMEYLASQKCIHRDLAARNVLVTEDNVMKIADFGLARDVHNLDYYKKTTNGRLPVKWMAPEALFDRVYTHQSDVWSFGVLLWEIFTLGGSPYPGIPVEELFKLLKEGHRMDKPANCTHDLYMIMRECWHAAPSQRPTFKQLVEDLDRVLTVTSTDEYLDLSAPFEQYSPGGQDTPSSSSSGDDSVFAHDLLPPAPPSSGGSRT
Fibroblast growth factor receptor 1 (Homo sapiens), sequence (P11362 22-822 limits assumed): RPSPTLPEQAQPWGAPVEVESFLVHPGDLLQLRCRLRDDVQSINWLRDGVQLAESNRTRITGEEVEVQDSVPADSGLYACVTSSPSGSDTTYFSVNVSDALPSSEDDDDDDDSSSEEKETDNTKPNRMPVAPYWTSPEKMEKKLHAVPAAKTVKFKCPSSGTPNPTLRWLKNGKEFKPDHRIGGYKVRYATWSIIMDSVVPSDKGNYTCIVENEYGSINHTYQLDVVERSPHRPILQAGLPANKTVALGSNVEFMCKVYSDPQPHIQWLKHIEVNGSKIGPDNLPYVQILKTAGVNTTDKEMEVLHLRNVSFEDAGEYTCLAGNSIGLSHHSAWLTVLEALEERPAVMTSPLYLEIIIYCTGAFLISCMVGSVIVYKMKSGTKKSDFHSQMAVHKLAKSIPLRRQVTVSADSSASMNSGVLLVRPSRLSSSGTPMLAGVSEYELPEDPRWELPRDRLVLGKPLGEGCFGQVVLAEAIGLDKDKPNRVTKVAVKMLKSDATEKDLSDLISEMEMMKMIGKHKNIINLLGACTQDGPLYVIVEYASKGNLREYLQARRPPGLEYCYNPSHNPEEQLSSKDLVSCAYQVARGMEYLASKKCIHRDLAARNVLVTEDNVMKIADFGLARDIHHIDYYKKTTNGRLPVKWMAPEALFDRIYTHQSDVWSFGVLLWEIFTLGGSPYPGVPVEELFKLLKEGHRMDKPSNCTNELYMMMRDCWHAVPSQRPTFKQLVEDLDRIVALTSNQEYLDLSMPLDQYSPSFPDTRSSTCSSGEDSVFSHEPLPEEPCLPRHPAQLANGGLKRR
Fibroblast growth factor receptor 2 (Homo sapiens), sequence (P21802 22-821 limits assumed): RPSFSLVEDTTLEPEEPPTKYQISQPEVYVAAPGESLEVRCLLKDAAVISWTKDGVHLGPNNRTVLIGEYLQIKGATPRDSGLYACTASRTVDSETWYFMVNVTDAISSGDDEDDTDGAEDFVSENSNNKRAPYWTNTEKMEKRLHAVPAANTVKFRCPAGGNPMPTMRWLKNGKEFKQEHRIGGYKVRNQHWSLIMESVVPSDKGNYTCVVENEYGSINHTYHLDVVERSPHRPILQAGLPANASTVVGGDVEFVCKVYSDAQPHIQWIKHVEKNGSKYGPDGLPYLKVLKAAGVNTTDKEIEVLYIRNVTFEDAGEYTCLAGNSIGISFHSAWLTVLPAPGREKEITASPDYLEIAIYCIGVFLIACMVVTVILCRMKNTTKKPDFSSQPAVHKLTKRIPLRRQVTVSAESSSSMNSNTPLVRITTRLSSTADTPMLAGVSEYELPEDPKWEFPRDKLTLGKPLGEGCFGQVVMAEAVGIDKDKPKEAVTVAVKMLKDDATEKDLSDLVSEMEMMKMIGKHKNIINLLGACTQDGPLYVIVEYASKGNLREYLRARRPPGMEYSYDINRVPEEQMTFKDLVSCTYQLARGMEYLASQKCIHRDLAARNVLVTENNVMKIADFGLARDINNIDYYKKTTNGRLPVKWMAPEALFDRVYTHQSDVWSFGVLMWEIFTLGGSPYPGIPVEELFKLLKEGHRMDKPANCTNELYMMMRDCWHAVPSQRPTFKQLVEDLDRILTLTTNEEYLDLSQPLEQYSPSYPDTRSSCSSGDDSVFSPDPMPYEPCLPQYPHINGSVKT
Tyrosine-protein kinase Fer (Homo sapiens), sequence (P16591 whole entry, looked up): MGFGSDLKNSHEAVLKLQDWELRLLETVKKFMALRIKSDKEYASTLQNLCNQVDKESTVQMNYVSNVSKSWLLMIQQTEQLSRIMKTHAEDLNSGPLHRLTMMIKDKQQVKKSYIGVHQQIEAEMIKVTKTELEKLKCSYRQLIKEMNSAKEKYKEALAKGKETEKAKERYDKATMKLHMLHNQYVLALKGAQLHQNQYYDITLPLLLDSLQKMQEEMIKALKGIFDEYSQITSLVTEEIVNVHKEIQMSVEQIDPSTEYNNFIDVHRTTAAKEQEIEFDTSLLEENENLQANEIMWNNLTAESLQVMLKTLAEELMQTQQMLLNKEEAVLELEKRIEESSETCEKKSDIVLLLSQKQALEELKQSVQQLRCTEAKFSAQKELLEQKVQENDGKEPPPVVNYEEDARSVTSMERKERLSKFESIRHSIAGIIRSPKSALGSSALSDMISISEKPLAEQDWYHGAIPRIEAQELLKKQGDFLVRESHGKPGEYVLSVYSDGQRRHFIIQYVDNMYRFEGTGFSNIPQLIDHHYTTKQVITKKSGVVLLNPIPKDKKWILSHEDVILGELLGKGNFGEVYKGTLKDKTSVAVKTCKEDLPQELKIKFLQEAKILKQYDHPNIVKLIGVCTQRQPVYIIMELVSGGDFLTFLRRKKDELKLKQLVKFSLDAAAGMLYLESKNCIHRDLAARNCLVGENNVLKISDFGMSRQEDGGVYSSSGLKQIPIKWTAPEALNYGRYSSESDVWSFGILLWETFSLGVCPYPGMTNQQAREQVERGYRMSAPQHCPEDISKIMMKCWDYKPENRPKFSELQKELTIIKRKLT

A word on the inhibition: it is the relative decrease from the control value, in per cent. As to `CCn1c(-c2nonc2N)nc2c(C#CC(C)(C)O)ncc(OCC3CCNCC3)c21`, the inhibition in experiment [1] was 7.37%; in experiment [2] it was -0.37%; in experiment [3], -1.35%; in experiment [4], -3.5%; in experiment [5], -2.94%; in [6] it was 1.27%. The inhibition came out at 5.1% in experiment [7]; 2.93% in experiment [8]; 3.14% in experiment [9]; 2.18% in experiment [10]; 6.84% in [11]; 2.17% in experiment [12]. The inhibition in experiment [13] is 4.04%; in [14], -2.34%; in experiment [15] it was -0.27%; in experiment [16], -1.71%; in [17], 3.89%; in [18], 1.17%. The inhibition in experiment [19] was -1.22%; in [20], -6.83%.
Regarding `NC(=O)c1sc(-n2cnc3cc(C(F)(F)F)ccc32)cc1OCc1ccccc1Br`, the inhibition was determined as 4.29% in experiment [1]; 1.68% in [2]; 3.79% in [3]; 0.19% in experiment [4]; 1.65% in experiment [5]; 3.19% in experiment [6]. Besides, the inhibition came to 4.72% in experiment [7]; 5.4% in experiment [8]; 14.4% in experiment [9]; 2.82% in experiment [10]; 6.44% in [11]; 2.76% in [12]. The inhibition in experiment [13] is 1.99%; in experiment [14] it was -2.05%; in experiment [15], 1.74%; in experiment [16], 2.24%; in experiment [18], 1.69%; in [19], 2.38%. Also, the inhibition in [20] came out at 2.01%.
As to `COc1cc2c(cc1Nc1nc(Nc3ccsc3C(N)=O)c3cc[nH]c3n1)N(C(=O)CN(C)C)CCC2`, the inhibition in experiment [1] is 5.1%; in experiment [2] it was 0.25%; in [3], 1.02%; in experiment [4], -2.11%; in experiment [5], 1.55%; in [6], -0.5%. Moreover, the inhibition was determined as 1.76% in experiment [7]; 8.03% in [8]; 35.3% in [9]; 79.7% in [10]; 81.6% in [11]; 77.9% in experiment [12]. Moreover, the inhibition in [13] is 86.8%; in experiment [14], -0.88%; in experiment [15], -1.8%; in [16], 1.41%; in [17], 0.97%; in experiment [18] it was 0.66%. In addition, the inhibition in [19] is 2.61%; in [20] it was -1.12%.
Take `Fc1ccc(-c2ncn(C3CCNCC3)c2-c2ccnc(Oc3ccccc3)n2)cc1`: the inhibition in experiment [1] is 5.52%; in [2], -0.53%; in experiment [3] it was -0.5%; in [4], -4.2%; in experiment [5], 1.66%; in experiment [6], 9.4%. Besides, the inhibition in experiment [7] was 10.7%; in experiment [8], 10.8%; in experiment [9], 15.3%; in experiment [10] it was 1.63%; in experiment [11] it was 0.16%; in [12] it was 1.02%. Further, the inhibition is 1.03% in [13]; -5.35% in experiment [14]; -7.09% in [15]; -0.63% in experiment [16]; -3.24% in experiment [17]; -1.57% in experiment [18]. The inhibition was -4.55% in experiment [19] and -2.7% in experiment [20].
With `CCn1c(-c2nonc2N)nc2c(C#CC(C)(C)O)ncc(OC[C@@H]3CCCN3)c21`, the inhibition in [1] was -3.01%; in experiment [2], -0.27%; in experiment [3], 0.62%; in [4], -1.76%; in [5] it was 1.1%; in [6], 0.95%. The inhibition in experiment [7] is 3.51%; in experiment [8], 1.3%; in experiment [9] it was 7.9%; in experiment [10] it was -1.38%; in [11] it was 0.7%; in experiment [12] it was 2.01%. Further, the inhibition in [13] was 4.12%; in [14], -0.74%; in experiment [15] it was 0.08%; in experiment [16], -1.27%; in [17], 0.8%; in experiment [18], -3.24%. Moreover, the inhibition in experiment [19] stood at 0.67%; in experiment [20], 2.54%.
Consider `COc1cc(C=NNc2ncnc3c2cnn3Cc2ccccc2)ccc1O`, for which the inhibition was 9.74% in experiment [1]; -7.53% in experiment [2]; -0.1% in experiment [3]; 4.81% in [4]; 7.15% in experiment [5]; -6.92% in experiment [6]. The inhibition was -3.2% in experiment [7]; 3.46% in [10]; 4.33% in [11]; -4.54% in experiment [12]; -3.75% in experiment [13]; -3.93% in experiment [14]. Also, the inhibition in experiment [15] is -5.25%; in experiment [16], -7.09%; in experiment [17], -2.01%; in [18], -3.23%; in experiment [19], -2.85%; in experiment [20], -3.36%.
`COc1cccc(-n2ncc3c(N/N=C/c4ccncc4)ncnc32)c1`: the inhibition in [1] amounted to 30.4%; in experiment [2], 4.72%; in experiment [3], 3.82%; in [4] it was 3.92%; in experiment [5], 13.7%; in [6], 0.91%. The inhibition in experiment [7] amounted to 5.53%; in [8], 9.63%; in experiment [9], 20.9%; in experiment [10], 4.97%; in experiment [11], 11.7%; in experiment [12], 3.38%. The inhibition in [13] turned out to be 5.85%; in [14], 4.8%; in experiment [15], 8.02%; in [16] it was 4.98%; in [17], 14.5%; in experiment [18], 7.39%. Further, the figures for the inhibition in experiment [19] and in experiment [20] were 11.9% and 1.99%, respectively.
